The record followed here is PubChem BioAssay.

SMILES strings stand for the structures. Records with an inconclusive call do not appear. Calls of active or inactive are those of the source.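 The calls were made as follows, unless noted: active = growth inhibition above 25% in both replicates, a cutoff set 3 SD above the mean; inconclusive = above 25% in only one replicate; inactive = the rest.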

Test [1] can be described thus: reducers of endogenous Her2 protein level, primary screen, SKBR3 breast tumor cells, AlphaScreen, ATP viability (AID 461;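 active = Her2 level under about 52% in both replicate screens, with viability over 70% of control, limit read from the data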;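 as to Her2 level: lower value means less Her2 protein in the cells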;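 as to viability: percent of carrier control wells set as 100% viability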). The note with it: 18-24 h, measured here: SKBR3 viability, ATP luminescence, at 10 µM.
Test [2] deals with Receptor tyrosine-protein kinase erbB-2 (Homo sapiens) (UniProt P04626). The description is as above. The settings on record: 18-24 h, at 10 µM, stronger effect = lower value.
Test [3] in a line: SK-BR-3 cell growth inhibitors, pilot screen, 24 h, human (AID 572;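 active = viability at or below 10% of carrier control in both of two separate runs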;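 also: compound exposure lasted between 18 and 24 h rather than exactly 24 h; 100% = carrier-treated control wells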). The note with it: SK-BR-3 viability, CellTiter-Glo luminescence, at 10 µM, stronger effect = lower value. For orientation: In ATP-based viability assays light output follows the ATP content of the culture.
The nature of test [4]: HUVEC growth inhibition – cell-based, human, primary screen (AID 575;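 active = viability at or below 30% in both replicate assays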;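 also: 100% = median of untreated cell wells with 0.1% DMSO on each plate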). The settings on record: HUVEC proliferation, CellTiter-Glo luminescence, 72 h; at 10 µM; stronger effect = lower value.
Test [5] is described as follows: growth inhibitors of H69AR lung tumor, primary screen, human, duplicate replicates (AID 580;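 active = viability at or under a set limit in both replicates, limit being median viability minus 3 SD, cut at about 48% in these data, passing the limit was not always enough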;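 also: 100% = mean luminescence of untreated wells and 0% = no signal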). The settings on record: H69AR lung tumor cells viability, ATP luminescence, 72 h; at 10 µM; stronger effect = lower value.
The nature of test [6]: reversal of MRP1-mediated doxorubicin resistance, pilot screen, H69AR cells, doxorubicin co-treatment (AID 601;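 active = viability loss from added drug above about 55%, and viability with drug at most 40%, in both replicates, limit read from the data, passing the limit was not always enough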). The settings on record: CellTiter-Glo, 72 h, at 10 µM; for differential viability (reversal): stronger effect = higher value.
Test [7] can be described thus: 384-well plate pilot, post-Golgi transport modulator project, inhibition of yeast transport mutant growth (AID 636; in the data active = inhibition above about 31%). The settings on record: absorbance 615 nm, about 18 h, stronger effect = higher value.
Test [8] is described as follows: growth suppression of yeast trafficking mutant, preliminary HTS, modulators of trafficking downstream of Golgi apparatus project, 1536-format plate, OD 615 nm (AID 637; in the data active = inhibition above about 30%). The settings on record: yeast transport mutant growth, absorbance 615 nm, 18 h; stronger effect = higher value.
Test [9] in a line: OD615 S. cerevisiae growth inhibition, permissive medium, pilot counter-assay, permissive growth control for S. cerevisiae lifespan shortening project (AID 705). The note with it: OD615, 24 h, at 10 µM, stronger effect = higher value.
Test [10] is described as follows: Restrictive medium S. cerevisiae growth inhibition, OD615, pilot screen of yeast lifespan reduction project, restrictive growth control (AID 706;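 active = growth inhibition above a set limit, 3 SD over mean compound inhibition, in both replicates, cut at about 43% in these data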;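 also: modified DeaD lifespan yeast strain shifted to restrictive glucose medium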). The settings on record: OD615, 48 h, at 10 µM, stronger effect = higher value.
Test [11] is described as follows: viability gain of MRP-1-high H69AR cells under doxorubicin, pilot screen, MRP-1 activator project, CellTiter-Glo, duplicate (AID 807;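 active = viability increase at or above a cutoff of the median across tested compounds plus 3 SD, cut at about 8.5% in these data, passing the limit was not always enough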;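 also: compound pretreatment 18-22 h then 72 h combined with doxorubicin; 0% = doxorubicin alone and 100% = vehicle without doxorubicin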). The note with it: H69AR viability with doxorubicin, CellTiter-Glo luminescence; at 10 µM; stronger effect = higher value.
The nature of test [12]: growth suppression of beta-catenin knockout HCT116, pilot screen, human colon tumor cells (AID 823;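 active = cell viability at or below a set limit in both duplicate runs, the limit being the all-compound median minus 4 SD, cut at about 23% in these data, passing the limit was not always enough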;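 also: 0% = wells killed by 20 µM Hyamine and 100% = untreated DMSO cell wells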). The note with it: CellTiter-Glo, 60 h, at 10 µM, stronger effect = lower value.
Test [13] is described as follows: growth suppression of PTEN-deleted HCT116, pilot screen, cell-based, HCT116 clonal line, CellTiter-Glo (AID 824;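 active = viability at or below 27.92% in each of two runs, the all-compound median minus 4 SD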;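 also: 0% = 20 µM Hyamine control and 100% = vehicle cell control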). The note with it: 60 h, at 10 µM, stronger effect = lower value.
A short description of test [14]: inhibitors of the yeast RAM network, pilot screen, dse1pr::URA3 reporter, 5-FOA selection (AID 869;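 active = inhibition over a set limit, the all-compound mean plus 3 SD, in both replicate runs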;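 also: 0% = DMSO wells with no growth and 100% = 10 µM 1-NA-PP1 with full growth; RAM network block rescues cells from 5-FOA so hits raise OD615 growth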). The note with it: S. cerevisiae dse1pr::URA3 5-FOA growth, OD615, 2 d; at 10 µM; stronger effect = higher value; strain carries analog-sensitive mutant Cbk1 kinase.
Test [15] can be described thus: RAM signaling pathway blockade in yeast – S. cerevisiae, Pdr1DBD-CYC8 efflux-inhibited sensitized strain, primary screen (AID 1298;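 active = RAM network inhibition above 8.4% in each of two replicates, 3 SD over the compound average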;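 also: 0% = DMSO untreated cells without growth and 100% = 10 µM 1-NA-PP1 full growth; higher means more yeast growth rescued from 5-FOA killing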). The settings on record: S. cerevisiae cbk1-as DSE1-URA3 strain, 5-FOA growth OD615, 2 d; at 50 µM; stronger effect = higher value.
Where [16] appears, read: H69AR cells + 2 uM doxorubicin, measured here: viability with 2 uM doxorubicin, stronger effect = lower value.
Setting [17] is: H69AR cells, compound alone cytotoxicity.

Receptor tyrosine-protein kinase erbB-2 (Homo sapiens), sequence (P04626 whole entry, looked up): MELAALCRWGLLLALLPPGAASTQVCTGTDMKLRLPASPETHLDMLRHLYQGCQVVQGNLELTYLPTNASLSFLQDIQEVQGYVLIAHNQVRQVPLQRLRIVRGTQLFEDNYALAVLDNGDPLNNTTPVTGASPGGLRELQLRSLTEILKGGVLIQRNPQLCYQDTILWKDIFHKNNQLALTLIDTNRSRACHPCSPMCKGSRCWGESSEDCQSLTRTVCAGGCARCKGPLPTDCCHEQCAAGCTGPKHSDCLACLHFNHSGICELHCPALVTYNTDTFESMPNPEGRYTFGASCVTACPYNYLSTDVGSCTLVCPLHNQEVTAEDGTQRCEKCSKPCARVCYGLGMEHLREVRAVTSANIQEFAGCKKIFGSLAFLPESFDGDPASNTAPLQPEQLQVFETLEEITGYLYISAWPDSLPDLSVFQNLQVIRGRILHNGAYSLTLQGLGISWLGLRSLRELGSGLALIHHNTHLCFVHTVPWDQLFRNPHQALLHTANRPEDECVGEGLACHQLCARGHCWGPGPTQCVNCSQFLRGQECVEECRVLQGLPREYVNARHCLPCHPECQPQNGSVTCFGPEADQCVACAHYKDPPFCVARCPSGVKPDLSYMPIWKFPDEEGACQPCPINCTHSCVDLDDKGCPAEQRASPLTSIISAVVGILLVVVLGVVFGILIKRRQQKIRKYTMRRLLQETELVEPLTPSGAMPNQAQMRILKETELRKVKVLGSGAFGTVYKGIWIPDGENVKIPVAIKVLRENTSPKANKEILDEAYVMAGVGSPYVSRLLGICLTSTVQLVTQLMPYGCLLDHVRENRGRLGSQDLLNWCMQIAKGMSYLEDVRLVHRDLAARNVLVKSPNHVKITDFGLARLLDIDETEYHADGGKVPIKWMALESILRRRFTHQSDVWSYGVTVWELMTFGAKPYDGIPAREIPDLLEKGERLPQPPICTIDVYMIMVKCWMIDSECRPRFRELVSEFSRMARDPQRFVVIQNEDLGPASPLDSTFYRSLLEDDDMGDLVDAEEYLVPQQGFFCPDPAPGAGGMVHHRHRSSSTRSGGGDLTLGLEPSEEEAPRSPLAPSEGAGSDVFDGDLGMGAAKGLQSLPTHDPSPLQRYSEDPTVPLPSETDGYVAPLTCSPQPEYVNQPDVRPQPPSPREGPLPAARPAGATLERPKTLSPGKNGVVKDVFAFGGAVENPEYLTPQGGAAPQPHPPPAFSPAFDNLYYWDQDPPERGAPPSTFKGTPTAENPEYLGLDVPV

Usually viability stands for a read-out of living cells in per cent, often relative to untreated cells. As usually defined, the inhibition is the change of the read-out against control, counted positive when it falls. Regarding `CCCCN(C(=O)c1ccc(Cl)cc1)C1CC2CCC(C1)N2C` (stereo not given), the viability in [1] is 87.5%; in test [3], 87.5% (inactive); in [4] it was 78.2% (inactive); in test [5], 85.1% (inactive); in test [6] (setting [16]), 81.2%; in test [6] (setting [17]), 85.1%. Moreover, the figures for the viability in test [12] and in test [13] were 85.3% (inactive) and 89.3% (inactive), respectively. In [2], the Her2 level is 120% (inactive). Also, in test [6] (H69AR cells + 2 uM doxorubicin), the differential viability (reversal) is 3.96% (inactive). Also, the inhibition is -5.6% (inactive) in [7], -4% (inactive) in test [8] and 1.62% (inactive) in test [14]. Also, the growth inhibition was -9.97% (inactive) in test [9] and 1.71% (inactive) in test [10]. In addition, the viability increase in [11] was -2.41% (inactive). In addition, the RAM network inhibition in [15] is -0.05% (inactive).

Turning to `Cc1nnc(SCC(=O)NCc2ccccc2)s1`, the viability in test [1] was 97.5%; in test [3], 97.5% (inactive); in test [4] it was 81.2% (inactive); in [5], 101% (inactive); in test [6] (setting [16]), 99.3%; in test [6] (setting [17]), 101%. Besides, the viability in [12] was 101% (inactive); in test [13], 102% (inactive). Besides, the Her2 level in [2] was 110% (inactive). Besides, the differential viability (reversal) in test [6] (H69AR cells + 2 uM doxorubicin) is 1.61% (inactive). Moreover, the inhibition in [7] was -1.43% (inactive); in test [8] it was -2% (inactive); in test [14], 0.99% (inactive). For the same molecule, the growth inhibition in test [9] and in test [10] was -11.3% (inactive) each time. The viability increase in test [11] is -1.46% (inactive). In addition, in test [15], the RAM network inhibition is 4.69% (inactive).

Take `CC1CCc2nn(CC(=O)NCc3ccc(F)cc3)cc2C1` (stereo not given): the viability in [1] is 122%; in [3], 122% (inactive); in [4] it was 79.4% (inactive); in test [5], 89.4% (inactive); in test [6] (setting [16]), 93.6%; in test [6] (setting [17]) it was 89.4%. Also, the viability in test [12] was 86.4% (inactive); in [13], 87.6% (inactive). Also, in test [2], the Her2 level is 102% (inactive). Also, the differential viability (reversal) in test [6] (H69AR cells + 2 uM doxorubicin) is -4.28% (inactive). For the same molecule, the figures for the inhibition in test [7], in test [8] and in [14] were -0.51% (inactive), -2.33% (inactive) and -0.73% (inactive), respectively. Further, the growth inhibition was -3.91% (inactive) in test [9] and 8.68% (inactive) in [10]. Also, in test [11], the viability increase is -2.02% (inactive). Moreover, the RAM network inhibition in [15] was 1.16% (inactive).

In the case of `COc1cc2c(cc1OC)-c1nnc(-c3cccs3)n1C(C)(C)C2`, the viability in test [1] is 64.5%; in test [3], 64.5% (inactive); in test [4], 114% (inactive); in test [5], 102% (inactive); in test [6] (setting [16]), 99.1%; in test [6] (setting [17]), 102%. Also, the viability in test [12] is 90.4% (inactive); in test [13] it was 80.6% (inactive). Besides, the Her2 level in [2] was 95.5% (inactive). The differential viability (reversal) in test [6] (H69AR cells + 2 uM doxorubicin) is 2.48% (inactive). For the same molecule, the inhibition was 0.13% (inactive) in [7], -4.17% (inactive) in test [8] and 0.115% (inactive) in [14]. The growth inhibition was -11.8% (inactive) in test [9] and -8.72% (inactive) in [10]. The viability increase in [11] is -2.78% (inactive). Further, the RAM network inhibition in test [15] was 0.94% (inactive).

On to `Cn1c(C(=O)NCCCN2CCN(c3ccc(F)cc3)CC2)cc2c(=O)n(C)c3ccccc3c21`, for which the viability in [1] is 81%; in [3], 81% (inactive); in test [4], 65.7% (inactive); in test [5], 84.1% (inactive); in [6] (setting [16]), 79.8%; in [6] (setting [17]) it was 84.1%. In addition, the viability in test [12] is 67.8% (inactive); in test [13], 70.1% (inactive). Besides, the Her2 level in [2] is 90% (inactive). Moreover, the differential viability (reversal) in test [6] (H69AR cells + 2 uM doxorubicin) is 4.36% (inactive). Besides, the results for the inhibition in [7], in [8] and in test [14] were -3.07% (inactive), 0% (inactive) and -0.495% (inactive), respectively. Besides, the growth inhibition is -6.23% (inactive) in [9] and 7.21% (inactive) in test [10]. In test [11], the viability increase is -5.3% (inactive). Besides, the RAM network inhibition in test [15] is 1.71% (inactive).
